From the supplement of paper PMC8047044
Where “and” joins values, the source holds several entries; their conditions need not be identical. Identical values can stand only once. Counter-ions that a name gives are not always drawn.

tested on: Neuro-2a; assay: neurite formation score, plate-normalized to DMSO control mean 5.04 (score (0-8 scale)); higher = more or longer neurites; details: 1 µM
Method: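 Neuro-2a mouse neuroblastoma cells in PLL-coated 96-well plates were pre-treated for 1 h in DMEM(+) with each kinase inhibitor at 1 µM, then switched to serum-free DMEM(-) with inhibitor to induce neurite outgrowth and fixed about 2-3 h later. Three blinded observers scored neurite formation from 0 (no neurites) to 8 (long neurites on almost all cells).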

SMILES | neurite formation score
O=C(/C=C/c1ccc(O)c(O)c1)c1ccc(O)cc1O [Butein] | 5.24
CCn1c2ccccc2c2cc(Nc3ccnc(NCCCN4CCOCC4)n3)ccc21 | 3.54
C[C@H](Nc1ncnc2nc[nH]c12)c1cc2cccc(Cl)c2c(=O)n1-c1ccccc1 | 2.91
CC(C)(CCCCCC(O)CCCCCC(C)(C)C(=O)O)C(=O)O | 0.138
CN1CCN(Cc2ccc(-c3cnc4[nH]cc(-c5ccc6[nH]ccc6c5)c4c3)cc2)CC1 | 4.54
COc1ccc(-c2cnc3c(-c4cccc5ncccc45)cnn3c2)cc1 | 3.88
CCOC(=O)c1cnc2ccc(-c3cncc(NS(=O)(=O)c4ccccc4)c3)cn12 | -0.457
CCc1cccc(CC)c1NC(=O)N1Cc2[nH]nc(NC(=O)c3ccc(N4CCN(C)CC4)cc3)c2C1 | 4.8
COc1ccc2c(OCc3nnc4ccc(-c5ccccc5)nn34)ccnc2c1 | 4.54
CCN1CCN(Cc2ccc(NC(=O)Nc3ccc(Oc4cc(NC)ncn4)cc3)cc2C(F)(F)F)CC1 | 4.57
Cc1ccc([N+](=O)[O-])cc1S(=O)(=O)N(C)/N=C/c1cnc2ccc(Br)cn12 | 4.54
Oc1cccc(-c2nc(N3CCOCC3)c3oc4ncccc4c3n2)c1 [PI-103 Hydrochloride] | 4.69
Cc1ccc(-c2csc3ncnc(SCCC(=O)O)c23)cc1 | 4.02
CC(=O)c1c(C)c2cnc(Nc3ccc(N4CCNCC4)cn3)nc2n(C2CCCC2)c1=O | 4.57
CC1(COc2ccc3c(c2)ncn3-c2ccc3cccc(N4CCC(N)CC4)c3n2)COC1 | 3.57
Cn1cc(-c2[nH]c3cc(NC(=O)[C@H](N)C4CCCCC4)cc4c3c2C=NNC4=O)cn1 | 3.63
O=C(c1ccc(Nc2nccc(-c3cc4ccccc4s3)n2)cc1)N1CCC(N2CCCC2)CC1 [IKK-16 (IKK Inhibitor VII)] | 4.54
Cc1ccccc1CN1C2=NCCN2C(=O)C2=C1CCN(Cc1ccccc1)C2 | 4.63
CCN(CC)CCCC(C)Nc1ccnc2cc(Cl)ccc12 (stereo not given) [Chloroquine diphosphate] | 4.96
C#Cc1cccc(Nc2ncnc3cc(OC)c(OCCCCCCC(=O)NO)cc23)c1 | 4.36

SMILES | neurite formation score
C=CCc1ccc(O)c(-c2ccc(O)c(CC=C)c2)c1 [Honokiol] | 4.47
CNC(=O)CN1CCC(Oc2cc3c(Nc4cccc(Cl)c4F)ncnc3cc2OC)CC1 [AZD8931 (Sapitinib)] | 4.29
COc1ccc(CNC(=O)Nc2ncc([N+](=O)[O-])s2)cc1 | 4.91
COc1cc2nccc(Oc3ccc(NC(=O)NC4CC4)c(Cl)c3)c2cc1C(N)=O [Lenvatinib (E7080)] | 4.57
COc1ccc(-c2nc(N3CCOCC3)c3sc(CN(C)c4ncc(C(=O)NO)cn4)cc3n2)cn1 | 4.36
Cc1cc(C(C)Nc2ccccc2)c2nc(N3CCOCC3)cc(=O)n2c1 (stereo not given) | 4.47
O=C(NOCC1CC1)c1ccc(F)c(F)c1Nc1ccc(I)cc1Cl | 3.91
CS(=O)(=O)c1ccc(-c2cnc(N)c(C(=O)Nc3ccccc3)n2)cc1 | 4.24
O=C(Nc1ccc(OC(F)(F)F)cc1)c1sccc1NCc1ccnc2ccccc12 | 3.91
Cn1cc(-c2ccc3ncc(Cc4ccc5ncccc5c4)n3n2)cn1 | 4.63
CCS(=O)(=O)Nc1ccc2[nH]c(O)c(C(=Nc3ccc(CN4CCCCC4)cc3)c3ccccc3)c2c1 [Hesperadin] | 1.02
Nc1ccc(-c2ccc3ncc4ccc(=O)n(-c5cccc(C(F)(F)F)c5)c4c3c2)cn1 [Torin 2] | 3.21
Cc1ccc(C(=O)Nc2ccc(CN3CCN(C)CC3)c(C(F)(F)F)c2)cc1C#Cc1cnc2cccnn12 | 1.24
c1ccc2c(-c3cnn4cc(-c5ccc(N6CCNCC6)cc5)cnc34)ccnc2c1 | 5.14 and 4.47
CC(C)Oc1ccc(-c2cnc3c(-c4ccnc5ccccc45)cnn3c2)cc1 | 4.88
CNC(=O)c1c(F)cccc1Nc1nc(Nc2cc3c(cc2OC)CCN3C(=O)CN(C)C)nc2[nH]ccc12 | 4.96
Cc1cc2c(F)c(Oc3ncnn4cc(OC[C@@H](C)OC(=O)[C@H](C)N)c(C)c34)ccc2[nH]1 | 3.57
COc1cc2c(Oc3ccc(NC(=O)C4(C(=O)Nc5ccc(F)cc5)CC4)cc3F)ccnc2cc1OCCCN1CCOCC1 | 3.24
C=CC(=O)Nc1cc(Nc2nccc(-c3cn(C)c4ccccc34)n2)c(OC)cc1N(C)CCN(C)C | 5.14
O=C(NCCCNc1nc(Nc2cccc(CN3CCOCC3)c2)ncc1C1CC1)C1CCC1 | 5.02
